# Lassa entry inh: qHTS for Inhibitors of binding or entry into cells for Lassa Virus | Lassa virus pseudotype entry inhibition, cell reporter | Potency, µM (highest dose often 37.9 µM), for the others: at the highest dose activity change, negative = inhibition, hits mostly inhibitors | 300,000 tested, 1.2% active; calls by dose curve; tested in HEK293 cells; also: potency is read from the fitted curve at half-maximal effect; nearly all actives have a fitted effect of over 50% in size
# Marburg entry inh: qHTS for inhibitors of binding or entry into cells for Marburg Virus | Potency, µM (top dose mostly 37.8 µM), for the others: top-dose activity change, negative = inhibition, usual class: inhibitors | 300,000 tested, 1.8% active | Marburg virus pseudotyped entry inhibition, cell reporter; calls by dose curve; tested in HEK293 cells; also: potency is read from the fitted curve at half-maximal effect
# FMDV antiviral: High Throughput Screening for Foot and Mouth Disease Virus Antivirals; 410,000 tested, 1.2% active; FMDV antiviral cell-based qHTS; Potency, µM (doses to about 57.9 µM), for inactives: at the highest dose activity change, negative = inhibition, actives largely listed as inhibitors; AID 1159524, 2015; calls by dose curve; tested in HEK293T cells; also: read-out not given here; potency is read from the fitted curve at half-maximal effect; nearly all actives have a fitted effect of over 45% in size
# HCV inh: qHTS Assay for Inhibitors of Hepatitis C Virus (HCV); AID 651820, 2012; 340,000 tested, 3.4% active; Huh7.5.1 HCVcc-Cre infection, luciferase reporter, 44 h; Potency, µM (doses to about 41.8 µM), for the others: top-dose activity change, negative = inhibition, hits mostly inhibitors; active = well fitted inhibition curve with a large enough effect; inconclusive = small, poorly fitted or top-dose-only effect, or another doubt; inactive = no such curve, though single readings can be large or run the other way; also: potency is read from the fitted curve at half-maximal effect
#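 Cells (1,000/well) were plated 4 h before compound, then infected with HCVcc-Cre virus (~0.5 moi). After 44 h further culture, infection was read as luciferase luminescence following a 15 min substrate incubation at room temperature.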
# HCMV inh: qHTS Assay for inhibitors of the human cytomegalovirus (HCMV); HFF cells, HCMV-luciferase reporter, 72 h; stronger effect = lower value; activity change, negative = inhibition, % at 57.5 µM; 410,000 tested, 4.5% active; AID 1259415, 2018; in the data active = activity change below about -60%; inconclusive = no clear call, values can overlap the other calls; inactive = above about -39%
#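 Compounds were evaluated in HFFs infected with an HCMV luciferase reporter virus (MOI 1 PFU/cell). Luciferase in lysates collected 72 h post infection served as the replication measure.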
# * hit, by the source's call; ? = inconclusive; · = not tested or not shown; [ ] = dose if it differs, or a comment. Sampled rows, rich in hits. Any-hit rate of the full collection: about 7.9%. % is scaled to controls: 0 for no effect and ±100 for the full control effect.
SMILES,Lassa entry inh,Marburg entry inh,FMDV antiviral,HCV inh,HCMV inh
c1ccc(N2CCN(c3ncnc4c3nc3n4CCCC3)CC2)cc1,?,·,14µM*,·,-68*
NS(=O)(=O)c1ccc(CCNCc2ccccc2OCc2ccc(Cl)cc2)cc1,?,?,-25%,13µM*,-16
COc1ccc(C2c3c(-c4ccccc4O)n[nH]c3C(=O)N2CCc2ccc(OC)c(OC)c2)cc1 (configuration not stated),5µM*,?,?,?,-32
O=C1CN(C(=O)NCCC(=O)NC2CCCCC2)c2ccccc2N1,·,·,-12%,7%,-17
COC(=O)[C@@H]1C[C@H]2CC[C@H](O)C[C@H]2N1Cc1ccc(C(F)(F)F)cc1,·,·,-22%,21%,-13
COc1ccc(OC)c(-c2cc(Cl)c3c(c2)CC(CNC(=O)c2cccnc2SC)O3)c1 (configuration not stated),·,·,-3%,·,·
COC(=O)[C@@H]1CCCN1C(=O)c1c(OC)cc(=O)n2c1CCN(Cc1ccc3nsnc3c1)CC2,·,·,-4%,·,·
COc1ccc(OC)c(-c2ccnc(-n3ncc(C(=O)NC(C)(C)CO)c3C3CC3)n2)c1,·,·,34%,·,·
COC1/C=C/C=C(\C)Cc2cc(O)c(Cl)c(c2)N(C)C(=O)CC(OC(=O)C(C)C)C2(C)OC2C(C)C2CC1(O)NC(=O)O2 (configuration not stated),-24%,10%,0%,16%,-91*
CC1Sc2ccc(S(=O)(=O)N3CCC(C(=O)NCCc4ccccc4)CC3)cc2NC1=O (configuration not stated),?,?,-22%,?,53
O=C(CC(=O)c1cc(Cl)ccc1O)c1ccccc1,13µM*,?,·,?,-10
COc1ccc(CCNC(=O)C2CCCN(c3nc(C)cc(C)n3)C2)cc1 (configuration not stated),-4%,6%[46.1 µM],?,-12%,-21
CCOC(=O)N1CCN(C(=O)C2CCCN(Cc3nc(-c4ccc(Cl)cc4)oc3C)C2)CC1 (configuration not stated),·,·,?,1.4µM*,?
COc1ccc(-c2ccc(=O)n(CC(=O)Nc3ccccc3C(F)(F)F)n2)cc1,-10%[46.1 µM],·,-2%,·,1
O=C(N/N=C/c1c[nH]c2ccccc12)c1ccc(O)c(O)c1,15%,18%,14%,-10%,·
C=C1C(=O)OC2C1CCC(C)C1C=CC(=O)C12C (configuration not stated),?,11µM*,?,?,-97*
CCn1ncc(C2=NOC(C(=O)NCc3ccc(Cl)cc3)C2)c1C (configuration not stated),-23%,?,-28%,11%,-81*
O=C(CSc1ccc(C(F)(F)F)cc1[N+](=O)[O-])N1CCOCC1,3%,?,-19%,4%,10
Cc1ccc(NC(=O)c2cc(S(=O)(=O)NCCC3=CCCCC3)ccc2F)cc1F,?,?,?,4.5µM*,-71*
CCOC(=O)c1sc2nc(N3CCCC3)c3c(c2c1N)CC(C)(C)OC3,11%,17%,7%,?,12
Cn1c(CS(=O)Cc2c(Cl)cccc2Cl)nnc1SCc1c(Cl)cccc1Cl (configuration not stated),-6%,?,-4%,-22%,-13
COc1cccc(C(=O)c2cn(CC(=O)Nc3cccc(Cl)c3C)c3nc(C)ccc3c2=O)c1,19%[46.1 µM],·,-24%,·,-1
COc1ccc(NCc2nnc(SCc3ccc(Cl)cc3)n2-c2ccccc2)cc1,?,?,?,8.9µM*,-32
FC(F)(F)c1cnc(NNC(=S)Nc2ccc(Cl)cc2)c(Cl)c1,?,?,-26%,?,-99*
Cc1cc(C)cc(NC(=S)N2CCC(c3nc4ccccc4s3)CC2)c1,-28%,0%,·,-2%,-85*
SMILES,Lassa entry inh,Marburg entry inh,FMDV antiviral,HCV inh,HCMV inh
CCSc1nsc(NC(=O)Nc2cccc(F)c2)n1,?,?,?,10µM*,-98*
COc1ccccc1CNc1nc(NC(C)C)nc2ccsc12,·,·,?,·,-15
O=C(Nc1ccc(Cl)c(C(F)(F)F)c1)C1Cc2c(-c3ccccc3)ccnc2O1 (configuration not stated),·,·,-27%,·,-84*
CCCCCC(O)(c1ccccc1)C(CN1CCOCC1)c1ccccc1 (configuration not stated),·,·,?,?,-60*
c1ccc2c(c1)N1CCN=C1N2CCN1CCCCC1,-2%,?,-18%,?,-3
CCn1cc(C(=O)N2CCN(c3cccc(C)c3C)CC2)c2cc(OC)c(OC)cc2c1=O,-7%[46.1 µM],15%[46.1 µM],0%,·,-20

# Bioassay records as filed in PubChem.
